From PubChem
Ba CapD inh = blocks the Bacillus anthracis CapD enzyme. 0.23% of 140,000 active. AID 492967. z-score (test concentration not listed). purified CapD enzyme, fluorescence intensity read-out; active compounds read low; in the data active means z-score mostly below about -2.9, no sharp cut-off; inactive means mostly above about -1.9
* hit, by the source's call. Only a selection was taken, and hits are over-represented in it overall.

Screening Fc1ccccc1C1N(Cc2ccccc2)CCN1Cc1ccccc1 returned Ba CapD inh -0.3.
`OC1(c2ccc(Cl)cc2)CCN(Cc2cn[nH]c2-c2ccccc2)CC1` gave Ba CapD inh -2.3*.
`CCN(CC)c1c2c(nc3nncn13)CCC2` gave Ba CapD inh -2.4.
`CCCC1CC(C)(c2csc(Cc3ccc(OCC)cc3)n2)OC1=O` (stereo unspecified) gave Ba CapD inh -0.48.
Screening CC(Oc1ccc(/C=C2\C(=O)NC(=O)N(c3ccccc3F)C2=O)cc1)C(=O)O (stereo unspecified) returned Ba CapD inh -0.29.
O=C(Nc1ccc(Cl)cc1)c1ccc(-c2ccccc2F)cc1 was read as Ba CapD inh 0.73.
O=C(O)c1ccc(N2CCCCC2)cc1 was read as Ba CapD inh -0.065.
For CN(C)c1ccc(-c2[nH]c(=S)[nH]c(=O)c2C#N)cc1 the results were Ba CapD inh 0.14.
COc1ccc([S+]2CCCCC2)cc1 was read as Ba CapD inh -4.9*.
Cc1c(C(=O)/C=C/N(C)C)nnn1-c1ccc(Cl)c(Cl)c1 was read as Ba CapD inh 0.09.
For Cc1ccc(C)n1-c1sccc1C(=O)CC#N the results were Ba CapD inh 0.39.
For CCCCCCCC(=O)N1c2ccccc2C(N(C(=O)c2ccc([N+](=O)[O-])cc2)c2ccccc2)CC1C (stereo unspecified) the results were Ba CapD inh -0.11.
